Activity calls are given as the source filed them. How the source made its calls: active means hit-call score of the fitted dose curve at least 0.9, where 1 is the maximum; inactive means score below 0.9.
Assays:
Conditions in all cases: mRNA level, 48 h; actives raise or lower the signal
[1] = read-out: matrix metalloproteinase-3 (MMP3), MMP3 (gene 4314); test: LTEA_HepaRG_MMP3: Life Technologies and Expression Analysis (LTEA) Assay for matrix metalloproteinase-3 (MMP3) using HepaRG (AID 2283519)
Procedure, shortened: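 Fluidigm-based TaqMan qRT-PCR, normalized to ACTB, GAPDH and POLR2A and fitted bidirectionally versus 0.5% DMSO, measured transcript levels. Treatment: duplicate 48 h exposures of HepaRG cells, ~100,000/well, to eight half-log concentrations topping at 100 uM.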

[2] = read-out: Paternally Expressed 10 (PEG10), PEG10 (gene 23089); test: LTEA_HepaRG_PEG10: Life Technologies and Expression Analysis (LTEA) Assay for Paternally Expressed 10 (PEG10) using HepaRG (AID 2283520)
Procedure, shortened: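 PEG10 transcript measured by Fluidigm qRT-PCR, normalized to three housekeeping genes, in HepaRG cells treated 48 h (highest 100 uM, half-log steps, 0.5% DMSO vehicle). Cells plated 48 h before switching to serum-free induction medium.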

[3] = read-out: Protein phosphatase 2A (PPP2R4), PTPA (gene 5524); test: LTEA_HepaRG_PPP2R4: Life Technologies and Expression Analysis (LTEA) Assay for Protein phosphatase 2A (PPP2R4) using HepaRG (AID 2283522)
Procedure, shortened: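 Expression was quantified by Fluidigm qRT-PCR normalised to three housekeeping genes after 48 h treatment. Human HepaRG cells received an 8-point series from 100 µM downward by half-logs, in duplicate with 0.5% DMSO vehicle and 1 mM phenobarbital as induction control.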

[4] = read-out: solute carrier (SLC22A1), SLC22A1 (gene 6580); test: LTEA_HepaRG_SLC22A1: Life Technologies and Expression Analysis (LTEA) Assay for solute carrier (SLC22A1) using HepaRG (AID 2283524)
Procedure, shortened: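 Transcript level of SLC22A1 quantified by qRT-PCR (normalized to three housekeeping genes) after 48 h chemical exposure of HepaRG cells, eight concentrations up to 100 µM, half-log steps, 0.5% DMSO vehicle. Gain or loss relative to DMSO fitted bidirectionally.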

[5] = read-out: NAD(P)H dehydrogenase [quinone] 1 (NQO1), NQO1 (gene 1728); test: LTEA_HepaRG_NQO1: Life Technologies and Expression Analysis (LTEA) Assay for NAD(P)H dehydrogenase [quinone] 1 (NQO1) using HepaRG (AID 2283526)
Procedure, shortened: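 NQO1 transcript induction or loss measured by TaqMan qRT-PCR, referenced to three housekeeping genes and fitted bidirectionally against 0.5% DMSO. HepaRG cultures exposed 48 h, duplicate, eight-point half-log series, top 100 uM.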

[6] = read-out: Nuclear factor erythroid 2-related factor 2 (Homo sapiens) (UniProt Q16236); test: LTEA_HepaRG_NFE2L2: Life Technologies and Expression Analysis (LTEA) Assay for Nuclear factor erythroid 2-related factor 2 (NFE2L2) Transcription Factor using HepaRG (AID 2283527);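 further: TaqMan qRT-PCR transcript level normalised to ACTB GAPDH and POLR2A housekeeping genes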
Procedure, shortened: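 NFE2L2 transcript level was read by qRT-PCR (housekeeping ACTB/GAPDH/POLR2A normalisation) after 48 h chemical treatment of HepaRG in serum-free induction medium. Duplicate 8-point half-log curves, top 100 uM, 0.5% DMSO vehicle; up- or down-regulation fitted against vehicle.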

[7] = read-out: succinate dehydrogenase complex iron sulfur subunit B (SDHB), SDHB (gene 6390); test: LTEA_HepaRG_SDHB: Life Technologies and Expression Analysis (LTEA) Assay for succinate dehydrogenase complex iron sulfur subunit B (SDHB) using HepaRG (AID 2283528)
Procedure, shortened: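 HepaRG, 48 h exposure, 8-pt half-log series from 100 uM in 0.5% DMSO, duplicates. Readout: SDHB mRNA by Fluidigm qRT-PCR vs housekeeping genes; bidirectional fit relative to DMSO.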

[8] = read-out: Signal transducer and activator of transcription 3 (Homo sapiens) (UniProt P40763); test: LTEA_HepaRG_STAT3: Life Technologies and Expression Analysis (LTEA) Assay for Signal transducer and activator of transcription (STAT3) using HepaRG (AID 2283529)
Procedure, shortened: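 STAT3 transcript quantified by qRT-PCR against three housekeeping genes (ACTB, GAPDH, POLR2A), fitted both directions relative to DMSO. HepaRG cultures exposed 48 h to eight half-log concentrations, top 100 uM, 0.5% DMSO, serum-free induction medium.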

[9] = read-out: solute carrier (SLCO1B1), SLCO1B1 (gene 10599); test: LTEA_HepaRG_SLCO1B1: Life Technologies and Expression Analysis (LTEA) Assay for solute carrier (SLCO1B1) using HepaRG (AID 2283530)
Procedure, shortened: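 Human HepaRG cultures treated for 48 h with an eight-concentration half-log series topping at 100 uM; SLCO1B1 measured by qRT-PCR and fitted bidirectionally relative to DMSO.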

[10] = read-out: sulfotransferase 2A1 (SULT2A1), SULT2A1 (gene 6822); test: LTEA_HepaRG_SULT2A1: Life Technologies and Expression Analysis (LTEA) Assay for sulfotransferase 2A1 (SULT2A1) using HepaRG (AID 2283531)
Procedure, shortened: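 Gene-expression endpoint in a human liver cell line: SULT2A1 mRNA change after 48 h chemical treatment, curves fitted in both directions relative to 0.5% DMSO vehicle. Concentrations spanned eight half-log steps from 100 uM.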

[11] = read-out: Transforming Growth Factor (TGFA), TGFA (gene 7039); test: LTEA_HepaRG_TGFA: Life Technologies and Expression Analysis (LTEA) Assay for Transforming Growth Factor (TGFA) using HepaRG (AID 2283532)
Procedure, shortened: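 TGFA transcript quantified by qRT-PCR (Fluidigm arrays) against three housekeeping genes, after 48 hours chemical treatment of HepaRG cells. Top concentration 100 uM with half-log dilutions, 8 points, duplicates, 0.5% DMSO.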

[12] = read-out: Transforming Growth Factor (TGFB1), TGFB1 (gene 7040); test: LTEA_HepaRG_TGFB1: Life Technologies and Expression Analysis (LTEA) Assay for Transforming Growth Factor (TGFB1) Transporter using HepaRG (AID 2283533)
Procedure, shortened: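 Eight-point concentration-response (max 100 uM, half-log) in HepaRG under serum-free induction conditions, 48 h. TGFB1 mRNA by qRT-PCR, housekeeping-normalized.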

TIMP1, TIMP1 (gene 7076) = test: LTEA_HepaRG_TIMP1: Life Technologies and Expression Analysis (LTEA) Assay for TIMP1 using HepaRG (AID 2283534);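 further: TaqMan qRT-PCR signal normalized to ACTB GAPDH and POLR2A housekeeping genes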
Procedure, shortened: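 TIMP1 induction or repression in HepaRG cells after 48 h chemical exposure (eight concentrations, highest 100 uM), assessed by normalized qRT-PCR with bidirectional fitting to DMSO controls.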

[13] = read-out: Tumor necrosis factor receptor 1 (TNFRSF1A), TNFRSF1A (gene 7132); test: LTEA_HepaRG_TNFRSF1A: Life Technologies and Expression Analysis (LTEA) Assay for Tumor necrosis factor receptor 1 (TNFRSF1A) using HepaRG (AID 2283535)
Procedure, shortened: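 Assay uses 48 h chemical treatment of differentiated HepaRG monolayers, tested in duplicate at eight concentrations from 100 uM downward in 0.5% DMSO. mRNA is normalized to ACTB, GAPDH and POLR2A, with induction or suppression fitted relative to vehicle.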

[14] = read-out: Cellular tumor antigen p53 (Homo sapiens) (UniProt P04637); test: LTEA_HepaRG_TP53: Life Technologies and Expression Analysis (LTEA) Assay for Tumor Protein P53 (TP53) using HepaRG (AID 2283537)
Procedure, shortened: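 HepaRG, 48 h exposure, top 100 uM, half-log 8-point, 0.5% DMSO vehicle, duplicates. Read: TP53 mRNA by TaqMan qRT-PCR, normalised to ACTB/GAPDH/POLR2A; bidirectional fit vs DMSO.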

[15] = read-out: UDP glucuronosyltransferase (UGT1A1), UGT1A1 (gene 54658); test: LTEA_HepaRG_UGT1A1: Life Technologies and Expression Analysis (LTEA) Assay for UDP glucuronosyltransferase (UGT1A1) using HepaRG (AID 2283538)
Procedure, shortened: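 UGT1A1 transcript level, measured by qRT-PCR with three housekeeping genes for normalization, after 48 h treatment of human HepaRG cells (0.5% DMSO, duplicates, up to 100 uM, half-log steps, 8 points). Curves fit both directions against DMSO baseline.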

[16] = read-out: Nuclear factor NF-kappa-B p105 subunit (Homo sapiens) (UniProt P19838); test: LTEA_HepaRG_NFKB1: Life Technologies and Expression Analysis (LTEA) Assay for Nuclear Factor Kappa B Subunit 1 (NFKB1) using HepaRG (AID 2283521)
Procedure, shortened: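 Differentiated human HepaRG cells were exposed for 48 h in serum-free induction medium to eight concentrations (top 100 uM, half-log steps, 0.5% DMSO), in duplicate. NFKB1 mRNA was measured by TaqMan qRT-PCR, normalized to ACTB/GAPDH/POLR2A, and fitted bidirectionally against DMSO.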

[17] = read-out: Phosphatase and tensin (PTEN), PTEN (gene 5728); test: LTEA_HepaRG_PTEN: Life Technologies and Expression Analysis (LTEA) Assay for Phosphatase and tensin (PTEN) using HepaRG (AID 2283523)
Procedure, shortened: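 Read-out: TaqMan qRT-PCR of PTEN transcript, normalized to three housekeeping genes, fitted in both directions against 0.5% DMSO. Differentiated human HepaRG cultures received chemicals for 48 h, eight-point half-log series topping at 100 uM.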

[18] = read-out: Pyruvate Dehydrogenase Kinase 4 (PDK4), PDK4 (gene 5166); test: LTEA_HepaRG_PDK4: Life Technologies and Expression Analysis (LTEA) Assay for Pyruvate Dehydrogenase Kinase 4 (PDK4) using HepaRG (AID 2283525)
Procedure, shortened: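 Readout is qRT-PCR of PDK4 transcript, normalized to three housekeeping genes, with bidirectional fitting against 0.5% DMSO vehicle. Differentiated HepaRG cells were treated 48 h in serum-free induction medium, duplicate wells, eight-point half-log series topping at 100 uM.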

[19] = read-out: Thyroid Hormone Responsive (THRSP), THRSP (gene 7069); test: LTEA_HepaRG_THRSP: Life Technologies and Expression Analysis (LTEA) Assay for Thyroid Hormone Responsive (THRSP) using HepaRG (AID 2283536)
Procedure, shortened: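 THRSP transcript quantified by Fluidigm qRT-PCR against three housekeeping genes after 48 h chemical exposure of HepaRG cells in serum-free induction medium; eight-point half-log series, top 100 uM, 0.5% DMSO vehicle, duplicate wells.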

Measured: outcome

Chain of Signal transducer and activator of transcription 3 (Homo sapiens) (P40763 whole entry, looked up): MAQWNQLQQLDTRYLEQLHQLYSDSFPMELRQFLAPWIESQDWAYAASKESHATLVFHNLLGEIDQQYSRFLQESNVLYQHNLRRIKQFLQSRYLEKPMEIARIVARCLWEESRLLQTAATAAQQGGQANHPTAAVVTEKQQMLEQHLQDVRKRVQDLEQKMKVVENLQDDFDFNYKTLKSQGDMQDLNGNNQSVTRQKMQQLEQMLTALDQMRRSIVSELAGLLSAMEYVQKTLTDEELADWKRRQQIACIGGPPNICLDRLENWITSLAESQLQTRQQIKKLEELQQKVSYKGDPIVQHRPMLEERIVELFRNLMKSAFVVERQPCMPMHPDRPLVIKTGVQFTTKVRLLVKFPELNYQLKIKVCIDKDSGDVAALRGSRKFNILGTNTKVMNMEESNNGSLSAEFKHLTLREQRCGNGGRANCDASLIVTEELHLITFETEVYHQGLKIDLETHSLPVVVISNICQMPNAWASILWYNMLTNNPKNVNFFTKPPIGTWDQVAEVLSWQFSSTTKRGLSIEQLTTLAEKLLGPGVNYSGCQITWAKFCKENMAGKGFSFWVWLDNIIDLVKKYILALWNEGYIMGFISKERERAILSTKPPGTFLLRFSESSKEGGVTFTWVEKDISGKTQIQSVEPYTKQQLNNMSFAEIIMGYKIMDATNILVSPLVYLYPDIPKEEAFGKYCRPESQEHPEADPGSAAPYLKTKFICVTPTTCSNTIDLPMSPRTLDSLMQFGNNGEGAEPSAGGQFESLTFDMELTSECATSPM
Chain of Nuclear factor NF-kappa-B p105 subunit (Homo sapiens) (P19838 whole entry, looked up): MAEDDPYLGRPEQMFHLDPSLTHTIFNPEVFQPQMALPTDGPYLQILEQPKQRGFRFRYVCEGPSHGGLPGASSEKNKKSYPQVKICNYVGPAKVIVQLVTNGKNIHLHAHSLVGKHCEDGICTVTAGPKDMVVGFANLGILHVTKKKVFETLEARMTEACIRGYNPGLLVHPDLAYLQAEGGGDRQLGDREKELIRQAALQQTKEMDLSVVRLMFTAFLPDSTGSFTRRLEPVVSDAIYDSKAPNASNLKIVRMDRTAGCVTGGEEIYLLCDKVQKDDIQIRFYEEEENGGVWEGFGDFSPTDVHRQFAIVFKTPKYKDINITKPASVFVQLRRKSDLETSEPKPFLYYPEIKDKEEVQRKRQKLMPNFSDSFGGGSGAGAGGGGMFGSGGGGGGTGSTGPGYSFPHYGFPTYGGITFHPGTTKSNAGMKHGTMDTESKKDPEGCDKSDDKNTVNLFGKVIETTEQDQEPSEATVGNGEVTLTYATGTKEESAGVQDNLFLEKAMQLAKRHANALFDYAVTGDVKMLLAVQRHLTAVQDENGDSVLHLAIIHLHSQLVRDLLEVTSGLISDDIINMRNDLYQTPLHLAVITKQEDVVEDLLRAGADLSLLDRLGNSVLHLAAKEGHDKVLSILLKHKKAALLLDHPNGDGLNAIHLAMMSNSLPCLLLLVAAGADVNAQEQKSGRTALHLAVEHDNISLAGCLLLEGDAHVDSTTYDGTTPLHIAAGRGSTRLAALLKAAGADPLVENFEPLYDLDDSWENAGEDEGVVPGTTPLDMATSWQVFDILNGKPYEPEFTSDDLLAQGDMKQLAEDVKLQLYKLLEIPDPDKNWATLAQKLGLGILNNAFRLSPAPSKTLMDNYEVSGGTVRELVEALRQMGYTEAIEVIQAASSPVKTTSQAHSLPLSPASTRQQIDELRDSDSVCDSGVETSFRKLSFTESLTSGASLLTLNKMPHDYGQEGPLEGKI
Chain of Nuclear factor erythroid 2-related factor 2 (Homo sapiens) (Q16236 whole entry, looked up): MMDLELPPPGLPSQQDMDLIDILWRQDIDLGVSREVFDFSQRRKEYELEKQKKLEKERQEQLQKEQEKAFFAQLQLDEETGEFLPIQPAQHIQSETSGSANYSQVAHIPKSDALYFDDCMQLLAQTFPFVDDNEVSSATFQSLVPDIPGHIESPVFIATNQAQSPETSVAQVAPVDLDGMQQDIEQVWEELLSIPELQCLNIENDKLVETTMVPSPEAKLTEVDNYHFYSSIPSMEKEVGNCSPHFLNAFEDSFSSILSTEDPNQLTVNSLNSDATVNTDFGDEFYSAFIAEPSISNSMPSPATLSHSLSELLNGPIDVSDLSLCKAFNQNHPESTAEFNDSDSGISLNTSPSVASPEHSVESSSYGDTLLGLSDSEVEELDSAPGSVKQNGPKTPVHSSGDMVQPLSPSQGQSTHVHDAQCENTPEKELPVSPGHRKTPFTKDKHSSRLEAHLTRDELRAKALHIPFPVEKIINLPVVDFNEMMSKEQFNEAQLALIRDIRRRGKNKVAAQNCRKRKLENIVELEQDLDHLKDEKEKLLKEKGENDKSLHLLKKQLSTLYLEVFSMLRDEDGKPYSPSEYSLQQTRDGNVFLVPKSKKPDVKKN
Chain of Cellular tumor antigen p53 (Homo sapiens) (P04637 whole entry, looked up): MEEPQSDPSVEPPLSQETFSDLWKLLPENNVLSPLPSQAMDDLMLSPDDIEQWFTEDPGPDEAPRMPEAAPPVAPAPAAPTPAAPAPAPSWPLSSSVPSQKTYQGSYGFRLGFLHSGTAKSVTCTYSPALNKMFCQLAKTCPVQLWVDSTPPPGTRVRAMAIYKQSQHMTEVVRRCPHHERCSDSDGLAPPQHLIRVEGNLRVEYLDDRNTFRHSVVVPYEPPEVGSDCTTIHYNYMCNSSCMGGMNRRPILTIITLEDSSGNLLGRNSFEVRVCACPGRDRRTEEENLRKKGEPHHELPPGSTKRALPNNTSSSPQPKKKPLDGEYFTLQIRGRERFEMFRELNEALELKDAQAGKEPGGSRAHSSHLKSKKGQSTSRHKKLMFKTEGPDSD

Cc1ccc(Cl)cc1
not listed: [16] | [17] | [18] | [19]
inactive: all other assays above

Cc1ccc(N(C)C)cc1
not listed: [3] | [8] | [15] | [18] | [19]
inactive: all other assays above

Cc1ccc(C)c(O)c1C
not listed: [1] | [7] | [8] | [15] | [19]
inactive: all other assays above

CCCCN(CCCC)CCCC
not listed: [1] | [18] | [19]
inactive: all other assays above

CCCc1cc(=O)[nH]c(=S)[nH]1
not listed: [3] | [7] | [8] | [16]
inactive: all other assays above

CC(=O)C(C)=CC1C(C)=CCCC1(C)C (stereo not given)
not listed: [3] | [7] | [16] | [18] | [19]
inactive: all other assays above

C=CCc1ccc(O)c(OC)c1
not listed: [3] | [7] | [8] | [16] | [19]
inactive: all other assays above

NCCO
not listed: [3] | [7] | [15] | [16]
inactive: all other assays above

Source: PubChem BioAssay (EPA / NIEHS)
